Activity calls are given as the source filed them. The call rests on the fitted dose curve.
Target: Thyrotropin-releasing hormone receptor (Homo sapiens) (UniProt P34981)
Experiment: qHTS assay to identify small molecule agonists of the thyrotropin-releasing hormone receptor (TRHR) signaling pathway (AID 1346891)
Details: TRHR-HEK293 calcium fluorescence, agonist mode; series mostly up to 57.6 µM
Outline: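 Agonist-mode intracellular calcium readout: kinetic fluorescence over 3 min at 1 s intervals after compound addition to TRHR-HEK293 cells (18 h seeded, 2 h dye-loaded at 37 C). Fifteen concentrations, triplicates.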

Chain of Thyrotropin-releasing hormone receptor (Homo sapiens) (P34981 whole entry, looked up): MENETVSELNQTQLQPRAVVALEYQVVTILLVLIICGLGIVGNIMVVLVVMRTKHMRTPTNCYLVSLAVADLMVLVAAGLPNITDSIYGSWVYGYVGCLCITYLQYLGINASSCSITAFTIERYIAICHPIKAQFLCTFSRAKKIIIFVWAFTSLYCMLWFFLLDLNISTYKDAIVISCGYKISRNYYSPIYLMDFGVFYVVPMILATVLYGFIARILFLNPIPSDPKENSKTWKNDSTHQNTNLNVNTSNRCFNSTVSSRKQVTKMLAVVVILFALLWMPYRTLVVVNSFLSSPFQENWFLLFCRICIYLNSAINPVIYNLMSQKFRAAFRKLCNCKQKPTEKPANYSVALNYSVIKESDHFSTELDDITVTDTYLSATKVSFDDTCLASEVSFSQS

SMILES | outcome
CN(C)C(=O)C(c1ccccc1)c1ccccc1 | inactive
N#Cc1ccccn1 | inactive
C=CC(=O)OCCCCCC(C)C | inactive
O=P1(NCCCl)OCCCN1CCCl (stereo not given) | inactive
Cc1cccc(C)c1N | inactive
COS(=O)(=O)OC | inactive
CCOc1ccc(N)cc1 | inactive
CCCOC(=O)c1ccccc1C(=O)OCCC | inactive
Nc1cc(Cl)cc(Cl)c1 | inactive
CCCCC(CC)C(=O)Cl (stereo not given) | inactive
CC(C)(C)C(=O)CCl | inactive
O=C(O)CCCc1ccc(N(CCCl)CCCl)cc1 | inactive
OCc1ccco1 | inactive
COc1cc(-c2ccc(N)c(OC)c2)ccc1N | inactive
Cc1ccc(N=C=O)cc1N=C=O | inactive
ClC(Cl)c1ccccc1 | inactive
N#CN=C(N)N | inactive
Cl/C=C/Cl | inactive
CC(C)c1cccc(C(C)C)c1O | inactive
Cc1ccc(O)c(C)c1 | inactive
CC(C)CCCCCCOC(=O)c1ccccc1C(=O)OCCCCCCC(C)C | inactive
OCCCCO | inactive
CNC(=O)O/N=C/C(C)(C)SC | inactive
N#Cc1cccc(C#N)c1 | inactive
FC(F)(F)c1ccc(Cl)cc1 | inactive
CCOC(=O)CC(SP(=O)(OC)OC)C(=O)OCC (stereo not given) | inactive
O=C(O)C(Br)Br | inactive
CCOP(=S)(OCC)Oc1ccc([N+](=O)[O-])cc1 | inactive
Cc1cccc(C)c1NC(=O)CN1CCCC1=O | inactive
CN(C)C(=O)Cl | inactive
